# About 79,000 compounds went through this panel and 15% of them were active in at least one assay; those are over-represented in the sample as a whole. A number with no mark means an inactive call. Active and inactive are the calls of the source. Cut-off read from the data, not from the text of the source: active = growth inhibition above about 70%; inactive = the rest.
# Assay: NCI Yeast Anticancer Drug Screen. Data for the mlh1 rad18 strain (AID 175)
# Conditions: S. cerevisiae mlh1 rad18 strain growth inhibition, active compounds read high
# Protocol: Growth inhibition of yeast strains with defined genetic alterations is measured as a screen for potential anti-cancer activity. Selected strains with alterations in DNA damage repair or cell cycle control were exposed to compounds and growth inhibition was measured relative to vehicle treated controls. The strain used in this assay is mlh1 rad18
# [1] = at 5.0 µM (retest, dose inferred, filed as 0.5)
# [2] = at 50.0 µM (retest, dose inferred, filed as 5.0)
SMILES,growth inhibition [1] [%],growth inhibition [2],growth inhibition (at 50.0 µM)
CCCC(C1=C(O)CC(C)CC1=O)C1=C(O)CC(C)CC1=O (configuration not stated),4,28%,0.45%
CCOC(=O)NN(C(=O)OCC)c1ccc(N=Nc2ccc(OC)cc2)n1C,-32,77% (active),69.9%
c1ccc2c3ccn4ccc5c6ccccc6[nH]c5c4c-3nc2c1,33,98% (active),85.4% (active)
CCCCCCCCCCCC(O)CN1CCOCC1 (configuration not stated),43,4%,94% (active)
CC1=C(C(=O)Nc2ccccc2)C(c2cc(Cl)cc(Cl)c2)C(C(=O)Nc2ccccc2)=C(C)N1,-4,-4%,74.1% (active)
CCOCCOc1ccc(OCCOCC)cc1,13,-15%,0.4%
CCNc1ncnc2c1ncn2Cc1ccco1,1,1%,-2%
O=C(CCl)N1CCN(C(c2ccccc2)c2ccccc2)CC1,15,97% (active),97.5% (active)
O=C1c2ccccc2-c2cc3ccccc3nc21,16,82% (active),84.5% (active)
O=C1c2ccccc2S(=O)(=O)CC1Br (configuration not stated),30,98% (active),99.2% (active)
C/C(=N\NC(=S)N1CCN(c2ccccc2)CC1)c1nccs1,34,97% (active),89.8% (active)
COc1cc2c(cc1OC)C(C)N(C)c1c-2c(OC(C)=O)cc2cc(OC)c(OC)cc12 (configuration not stated),-3,54%,70.5% (active)
COc1cc2cnc(-c3ccccc3)cc2cc1OC,13,86% (active),19.2%
CC(C)n1nnc2ccccc2c1=Nc1ccccc1,16,90% (active),96.5% (active)
